PubChem BioAssay
Values joined by “and” are separate entries in the source; they are usually repeats but may differ in a detail not shown here. Equal entries are not always repeated. Active and inactive are the calls of the source.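 How the source made its calls, unless noted: active means normalized viability below 100% at a tested concentration; inactive means the rest.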

Legend:
[1] = viability loss with induced miR-34 in A549 – imaging, A549 dox-inducible miR-34, nuclei and caspase counts, primary screen (AID 1347080;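 active means compounds whose cell count with miR-34 switched on is under 0.7 times the count with it off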); conditions: A549 miR-34 inducible, Hoechst nuclei count, 48 h
[2] = MELAS cybrid and Rieske KO viability enhancers – cell-based, MELAS cybrids, Rieske KO mouse fibroblasts, CellTiter-Glo, primary screen (AID 1508586;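 active means mean z-score across replicates of 1.96 or higher in either the MELAS or the Rieske mutant cell line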;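 further: z relative to plate mean and SD of compound and empty wells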); conditions: low glucose
[3] = drug combination growth inhibition, ovarian cancer – cell-based, oncology-focused library, rucaparib conditional, profiling panel (AID 1508598); conditions: patient-derived ovarian cancer cells, CellTiter-Glo viability, 144 h, stronger effect = lower value
[4] = growth inhibition, single agent or in combination, cell-based, chromothripsis tumors, cisplatin or BGB combos (AID 1671449; in the data active means inhibition above about 80%;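 further: cells exposed for 96 hours; 0% = vehicle DMSO and 100% = killing by high DMSO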); conditions: LFS_MB_P medulloblastoma cells
[5] = growth inhibition, single agent and combos, cell-based, chromothripsis tumors, cisplatin or BGB combos (AID 1671450; in the data active means inhibition above about 80%;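 further: cells exposed to compound for four days; 0% = vehicle DMSO and 100% = cell killing by high DMSO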); conditions: HDN33 neuroblastoma cells, stronger effect = higher value
[6] = growth inhibition, single agents and combos, ICB984, cell-based, cisplatin or BGB combos, synergistic combos for chromothripsis tumors (AID 1671451; call rule not given here;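 further: cells exposed for 96 hours before readout; 0% = vehicle DMSO and 100% = killing by high DMSO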); conditions: ICB984 medulloblastoma cells, drug combinations, stronger effect = higher value
[7] = growth inhibition, single agents and combos, LFS_MB_1R, cell-based, cisplatin or BGB combos, synergistic combos for chromothripsis tumors (AID 1671452; in the data active means inhibition above about 80%;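 further: cells exposed for 96 hours before readout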); conditions: LFS_MB_1R medulloblastoma cells, stronger effect = higher value
[8] = growth inhibition, single agents and combos, HTB85, cell-based, BGB or cisplatin IC20 combos, synergistic combos for chromothripsis tumors (AID 1671453; in the data active means inhibition above about 80%;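 further: cells exposed for 96 hours before readout; 0% = vehicle DMSO and 100% = high DMSO killing control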); conditions: HTB85 osteosarcoma cells, drug combinations, stronger effect = higher value
[9] = growth inhibition, single agents and combos, CRL2098, cell-based, BGB or cisplatin IC20 combos, synergistic combos for chromothripsis tumors (AID 1671454; in the data active means inhibition above about 80%;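 further: cells exposed for 96 h before readout; 0% = vehicle DMSO and 100% = killing by high DMSO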); conditions: CRL2098 osteosarcoma cells, drug combinations, stronger effect = higher value
[10] = growth inhibition, single agents and combos, HD-MB03, cell-based, BGB or cisplatin IC20 combos, synergistic combos for chromothripsis tumors (AID 1671455; in the data active means inhibition above about 83%;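 further: 0% = vehicle DMSO and 100% = high DMSO as cytotoxic control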); conditions: HD-MB03 medulloblastoma cells, stronger effect = higher value
[11] = growth inhibition, single agents and combos, UWB1.289, cell-based, BGB or cisplatin combos, synergistic combos for chromothripsis tumors (AID 1671456; in the data active means inhibition above about 80%;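 further: cells exposed to compound for four days; 0% = vehicle DMSO and 100% = killing by high DMSO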); conditions: UWB1.289 ovarian carcinoma cells, stronger effect = higher value
[12] = growth inhibition, single agents and combos, LFS_MB_2R, cell-based, cisplatin combos, synergistic combos for chromothripsis tumors (AID 1671457; in the data active means inhibition above about 80%;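 further: cells exposed to compound for four days before readout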); conditions: LFS_MB_2R medulloblastoma cells, stronger effect = higher value
[13] = growth inhibition, MDA-MB-436, cell-based, BGB or cisplatin combos, synergistic combos for chromothripsis tumors (AID 1671458; call rule not given here;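 further: cells exposed for 96 hours; 0% = vehicle DMSO and 100% = killing by high DMSO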); conditions: MDA-MB-436 breast carcinoma growth inhibition, drug combinations, stronger effect = higher value
[14] = UWB1.289_BRCA1 ovarian cancer growth, cell-based, BGB or cisplatin combinations (AID 1671459; in the data active means inhibition above about 80%); conditions: UWB1.289 BRCA1 ovarian carcinoma, drug combinations, stronger effect = higher value
[15] = BT084 cell growth, single and combined drugs, ICGC_MB145, cisplatin and BGB IC40 combos (AID 1671461; in the data active means inhibition above about 80%;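 further: cells exposed to drugs for 96 hours; 0% = vehicle DMSO and 100% = high DMSO full killing control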); conditions: BT084 medulloblastoma cells, drug combinations, stronger effect = higher value
[16] = RCMB18 cell growth, single agent and combined, cisplatin and BGB IC40 combos (AID 1671462; in the data active means inhibition above about 80%;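 further: cells exposed to compound for four days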); conditions: RCMB18 medulloblastoma cells, stronger effect = higher value
[17] = CRL1545 cell growth, single agent and combined, cisplatin and BGB IC20 combos (AID 1671464; in the data active means inhibition above about 80%;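 further: cells exposed to compound for 96 hours before readout; 0% = vehicle DMSO and 100% = high DMSO killing control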); conditions: CRL1545 osteosarcoma cells, stronger effect = higher value
[18] = measured here: combination with BGB IC40, at 0.05 µM
[19] = measured here: with BGB IC20 combination, at 0.5 µM
[20] = measured here: with cisplatin IC20 combination, at 0.5 µM
[21] = measured here: combination with cisplatin, at 0.5 µM
[22] = measured here: combination with cisplatin, at 5 µM

O=C(NCC1(c2nc(-c3ccccc3)cs2)CCOCC1)c1cccc(-c2noc(C(F)(F)F)n2)c1
fold change ([1]; stronger effect = lower value, cell number ratio, induced over uninduced): 0.836 (inactive)
fold change ([1]; measured here: relative caspase fold change +Dox/-Dox): 0.412
cell count ([1]; measured here: total cells with miR-34 induction, stronger effect = lower value): 6620
cell count ([1]; measured here: total cells without miR-34 induction): 7920
z-score ([2]; MELAS cybrid survival, CellTiter-Glo 48 h, stronger effect = higher value): 0.0872 (inactive)
z-score ([2]; Rieske KO mouse fibroblast survival, CellTiter-Glo 72 h): 0.109
viability ([3]; at 0.000305 µM, OCI-C5x cells, with rucaparib 10 µM, 100% = cells with rucaparib alone): 124% (inactive)
viability ([3]; at 0.000305 µM, OCI-C5x cells, without rucaparib): 111% (inactive)
viability ([3]; at 0.000305 µM, OCI-P5x cells, with rucaparib 20 µM, 100% = cells with rucaparib alone): 98.3% (active)
viability ([3]; at 0.000305 µM, OCI-P5x cells, without rucaparib): 94.3% (active)
viability ([3]; at 0.00122 µM, OCI-C5x cells, with rucaparib 10 µM, 100% = cells with rucaparib alone): 128% (inactive)
viability ([3]; at 0.00122 µM, OCI-C5x cells, without rucaparib): 113% (inactive)
viability ([3]; at 0.00122 µM, OCI-P5x cells, with rucaparib 20 µM, 100% = cells with rucaparib alone): 104% (inactive)
viability ([3]; at 0.00122 µM, OCI-P5x cells, without rucaparib): 101% (inactive)
viability ([3]; at 0.00488 µM, OCI-C5x cells, with rucaparib 10 µM, 100% = cells with rucaparib alone): 127% (inactive)
viability ([3]; at 0.00488 µM, OCI-C5x cells, without rucaparib): 117% (inactive)
viability ([3]; at 0.00488 µM, OCI-P5x cells, with rucaparib 20 µM, 100% = cells with rucaparib alone): 95.9% (active)
viability ([3]; at 0.00488 µM, OCI-P5x cells, without rucaparib): 97.2% (active)
viability ([3]; at 0.0195 µM, OCI-C5x cells, with rucaparib 10 µM, 100% = cells with rucaparib alone): 120% (inactive)
viability ([3]; at 0.0195 µM, OCI-C5x cells, without rucaparib): 104% (inactive)
viability ([3]; at 0.0195 µM, OCI-P5x cells, with rucaparib 20 µM, 100% = cells with rucaparib alone): 95.5% (active)
viability ([3]; at 0.0195 µM, OCI-P5x cells, without rucaparib): 89.1% (active)
viability ([3]; at 0.0781 µM, OCI-C5x cells, with rucaparib 10 µM, 100% = cells with rucaparib alone): 109% (inactive)
viability ([3]; at 0.0781 µM, OCI-C5x cells, without rucaparib): 106% (inactive)
viability ([3]; at 0.0781 µM, OCI-P5x cells, with rucaparib 20 µM, 100% = cells with rucaparib alone): 94% (active)
viability ([3]; at 0.0781 µM, OCI-P5x cells, without rucaparib): 94.9% (active)
viability ([3]; at 0.313 µM, OCI-C5x cells, with rucaparib 10 µM, 100% = cells with rucaparib alone): 132% (inactive)
viability ([3]; at 0.313 µM, OCI-C5x cells, without rucaparib): 102% (inactive)
viability ([3]; at 0.313 µM, OCI-P5x cells, with rucaparib 20 µM, 100% = cells with rucaparib alone): 95.8% (active)
viability ([3]; at 0.313 µM, OCI-P5x cells, without rucaparib): 90.7% (active)
viability ([3]; at 1.25 µM, OCI-C5x cells, with rucaparib 10 µM, 100% = cells with rucaparib alone): 135% (inactive)
viability ([3]; at 1.25 µM, OCI-C5x cells, without rucaparib): 117% (inactive)
viability ([3]; at 1.25 µM, OCI-P5x cells, with rucaparib 20 µM, 100% = cells with rucaparib alone): 88.1% (active)
viability ([3]; at 1.25 µM, OCI-P5x cells, without rucaparib): 89.8% (active)
viability ([3]; at 5 µM, OCI-C5x cells, with rucaparib 10 µM, 100% = cells with rucaparib alone): 158% (inactive)
viability ([3]; at 5 µM, OCI-C5x cells, without rucaparib): 127% (inactive)
viability ([3]; at 5 µM, OCI-P5x cells, with rucaparib 20 µM, 100% = cells with rucaparib alone): 78.7% (active)
viability ([3]; at 5 µM, OCI-P5x cells, without rucaparib): 84.2% (active)
inhibition ([4]; at 0.5 µM, stronger effect = higher value): 16.1% (inactive) and -6.25% (inactive)
inhibition ([4]; measured here: combination with BGB IC20, at 0.005 µM): 1.8% and 4.15%
inhibition ([4]; measured here: combination with BGB IC40, at 0.005 µM): 2.63% and 14.3%
inhibition [4, 18]: -10.8% and -1.22%
inhibition ([4]; measured here: combination with cisplatin, at 0.5 µM, stronger effect = higher value): 3.22% and -32.3%
inhibition ([4]; measured here: combination with cisplatin, at 5 µM, stronger effect = higher value): -16.9% and -3.34%
inhibition ([5]; BGB combo, at 5 µM): -23% and 15.5%
inhibition ([5]; at 0.5 µM): -32.5% (inactive) and 16.4% (inactive)
inhibition ([5]; cisplatin combo, at 5 µM): -16.3% and 0.452%
inhibition [5, 19]: -30.2% and 18.4%
inhibition [5, 20]: -45.4% and 11.4%
inhibition ([5]; single agent, at 5 µM): -5.15% and 25.1%
inhibition ([6]; BGB IC20 combo, at 0.005 µM): -22.9% and 2.76%
inhibition ([6]; BGB IC40 combo, at 0.005 µM): 9.28% and 13%
inhibition ([6]; BGB IC40 combo, at 0.05 µM): -3.89% and 21%
inhibition ([6]; at 0.5 µM): -16.1% (inactive) and 2.22% (inactive)
inhibition ([6]; cisplatin combo, at 0.05 µM): -6.8% and 18.1%
inhibition ([6]; cisplatin combo, at 0.5 µM): -20% and 9.29%
inhibition ([6]; cisplatin combo, at 5 µM): -12.6% and -9.9%
inhibition ([6]; measured here: 5 uM single agent, at 5 µM): -22.5% and 19.3%
inhibition ([7]; at 0.5 µM): -33% (inactive) and -1.8% (inactive)
inhibition [7, 18]: -32.4% and 10.2%
inhibition [7, 21]: -76.1% and -10.4%
inhibition [7, 22]: -10.4% and -0.263%
inhibition ([8]; at 0.5 µM): -28.5% (inactive) and 1.8% (inactive)
inhibition ([8]; measured here: with BGB IC20, at 0.5 µM): -38.8% and -0.919%
inhibition ([8]; measured here: with BGB IC20, at 5 µM): -58.5% and 4.11%
inhibition ([8]; measured here: with cisplatin IC20, at 0.5 µM): -26.7% and 6.6%
inhibition ([8]; measured here: with cisplatin IC20, at 5 µM): -31.5% and 8.1%
inhibition ([8]; single agent, at 5 µM): -23.9% and 9.32%
inhibition ([9]; at 0.5 µM): -56.1% (inactive) and -1.16% (inactive)
inhibition ([9]; measured here: combination with BGB at IC20, at 0.5 µM): -61.3% and -10.8%
inhibition ([9]; measured here: combination with cisplatin at IC20, at 0.5 µM): -66.8% and 10.9%
inhibition ([10]; at 0.5 µM): -15.6% (inactive) and 10.1% (inactive)
inhibition ([10]; measured here: combo with BGB at IC20, at 0.5 µM): -9.59% and 1.06%
inhibition ([10]; measured here: combo with cisplatin at IC20, at 0.5 µM): -27.9% and 14.3%
inhibition ([11]; at 0.5 µM): -12.3% (inactive) and 13.4% (inactive)
inhibition ([11]; measured here: inhibition with BGB combination, at 0.05 µM): -8.63% and 3.2%
inhibition ([11]; measured here: inhibition with cisplatin combination, at 0.05 µM): 0.295% and 28.5%
inhibition ([12]; at 0.5 µM): 0.9% (inactive) and 4.52% (inactive)
inhibition [12, 21]: 0.458% and 8.71%
inhibition [12, 22]: -55.5% and 22.9%
inhibition ([13]; at 0.5 µM): -6.26% (inactive) and 2.54% (inactive)
inhibition ([13]; measured here: BGB combination, at 0.5 µM): -4.1% and 0.779%
inhibition ([13]; measured here: BGB combination, at 5 µM): -10.4% and -5.25%
inhibition ([13]; measured here: cisplatin combination, at 0.5 µM): -10.7% and 8.48%
inhibition ([13]; measured here: cisplatin combination, at 5 µM): -13.8% and 11%
inhibition ([14]; BGB combination, concentration series, at 5 µM): -15.2% and 14.2%
inhibition ([14]; at 0.5 µM): -10.2% (inactive) and 7.86% (inactive)
inhibition ([14]; cisplatin combination, concentration series, at 5 µM): 8.95% and 1.52%
inhibition ([15]; at 0.5 µM): -4.68% (inactive) and 10.6% (inactive)
inhibition ([15]; cisplatin combination, at 0.5 µM): -2.52% and 12.6%
inhibition ([15]; cisplatin combination, at 5 µM): 12.8% and 27.4%
inhibition ([15]; measured here: BGB IC40 combination 0.05 uM, at 0.05 µM): 16% and -10.3%
inhibition ([15]; single agent, at 5 µM): 15.3% and 24.7%
inhibition ([16]; at 0.5 µM): -34.6% (inactive) and 5.45% (inactive)
inhibition ([16]; cisplatin combo, at 5 µM): -80.8% and -19.2%
inhibition ([16]; measured here: BGB IC40 combination, at 0.05 µM): -21% and 1.81%
inhibition [16, 21]: -74.6% and 3.89%
inhibition ([16]; single agent, at 5 µM): 14.7% and 26.4%
inhibition ([17]; at 0.5 µM): -45.6% (inactive) and -15.7% (inactive)
inhibition [17, 19]: -23% and -21.2%
inhibition [17, 20]: -60.5% and -14.7%
inhibition ([17]; single agent, at 0.05 µM): -48% and 14.2%
inhibition ([17]; single agent, at 5 µM): 36.5% and 43.7%
